Measured values from PubChem BioAssay (NCATS).
The source made the active and inactive calls. The rule behind the calls is not given here.

System: HIV-1 nucleocapsid protein NCp7 (binding to TG oligonucleotide)
Test: HIV Nucleocapsid (AID 346);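 note: potency is for inhibitors that block NC binding and lower polarization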
Conditions: HIV-1 NC / fluorescein-TGTGTGTG probe, fluorescence polarization
Summary of the method: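 10 nM TG4xF probe with 100 nM nucleocapsid protein in high-salt Hepes pH 7.5 (250mM NaCl) containing 1uM ZnCl2 and reducing agents. Compound inhibition of binding was read as fluorescein polarization after 1 hr at room temperature.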
Potency is the fitted concentration of half-maximal effect.

SMILES | Potency
COc1ccccc1CNc1ncnc2ccc(-c3cccnc3)cc12 | > 20 µM (inactive)
CN(C)C(=O)c1ccc(-c2ccc3ncnc(NC4CCNCC4)c3c2)cc1 | > 20 µM (inactive)
Cc1ccccc1-c1ccc2ncnc(N3CCN(C)CC3)c2c1 | > 20 µM (inactive)
COCCn1c(=O)c(-c2cccc(C#N)c2)nc2cnc(OCc3ccccc3)nc21 | > 20 µM (inactive)
CCNc1ncc2nc(-c3cn(C)c4ccccc34)c(=O)n(CCC#N)c2n1 | > 20 µM (inactive)
CN(C)C(=O)c1ccc(-c2nc(Nc3ccccc3)c3ccccc3n2)cc1 | > 20 µM (inactive)
COc1cccc(Nc2ncc3nc(C)c(=O)n(-c4ccccc4)c3n2)c1 | > 20 µM (inactive)
O=C(Nc1cccc(F)c1)N1CCCC2(CCN(C(=O)c3cc(C(F)(F)F)cc(C(F)(F)F)c3)CC2)C1 | > 20 µM (inactive)
Cc1ccccc1-c1cc(-n2ccnc2)ncn1 | > 20 µM (inactive)
c1ccc(Nc2ncnc3ccc(-c4cccnc4)cc23)cc1 | > 20 µM (inactive)
O=C(c1cccc(F)c1)N1CCC2(CCCN(Cc3cc(C(F)(F)F)cc(C(F)(F)F)c3)C2)CC1 | > 20 µM (inactive)
COc1ccccc1CNc1ncncc1-c1ccccc1C | > 20 µM (inactive)
COc1ccc(Oc2ncc3nc(-c4cn(C)c5ccccc45)c(=O)n(C)c3n2)cc1 | > 20 µM (inactive)
COc1ccc(Oc2ncc3nc(C)c(=O)n(-c4ccccc4)c3n2)cc1 | > 20 µM (inactive)
O=C(c1ccncc1)N1CCC[C@@]2(CCN(Cc3cc(C(F)(F)F)cc(C(F)(F)F)c3)C2)C1 | > 20 µM (inactive)
O=C(c1cnccn1)N1CCC[C@@]2(CCN(Cc3ccncc3)C2)C1 | > 20 µM (inactive)
COc1ccccc1CN1CC2(CCN(C(=O)c3cnccn3)CC2)C1 | > 20 µM (inactive)
CS(=O)(=O)N1CCC[C@@]2(CCN(C(=O)Nc3ccccc3)C2)C1 | > 20 µM (inactive)
Cn1cccc1C(=O)N1CCC2(CC1)CN(Cc1cc(C(F)(F)F)cc(C(F)(F)F)c1)C2 | > 20 µM (inactive)

SMILES | Potency
CC(=O)N1CCC2(CCCN(c3cccc(-c4ccccc4)c3)C2)CC1 | > 20 µM (inactive)
COc1ccc(C(=O)N2CCC[C@@]3(CCN(C(=O)Nc4cccc(C#N)c4)C3)C2)cc1 | > 20 µM (inactive)
COc1ncc2ncc(=O)n(CCc3ccccc3)c2n1 | > 20 µM (inactive)
Cn1cccc1C(=O)N1CCC2(CCCN(c3ccc(-c4ccccc4)cc3)C2)CC1 | > 20 µM (inactive)
COc1ccc(Oc2ncc3nc(-c4ccccc4)c(=O)n(Cc4cccs4)c3n2)cc1 | > 20 µM (inactive)
Cc1noc(C)c1-c1nc(NCc2cccnc2)c2ccccc2n1 | > 20 µM (inactive)
CCNc1ncc2nc(-c3ccc(F)cc3)c(=O)n(C)c2n1 | > 20 µM (inactive)
COc1ccc(CNc2nc(-c3ccccc3OC)nc3ccccc23)c(OC)c1 | > 20 µM (inactive)
N#Cc1ccccc1-c1ccc2ncnc(NCc3cccnc3)c2c1 | > 20 µM (inactive)
N#Cc1ccccc1-c1ccc2ncnc(NC3CC3)c2c1 | > 20 µM (inactive)
COc1cccc(-c2cc(NCc3cnc(C)cn3)ncn2)c1 | > 20 µM (inactive)
O=C(c1cccc(F)c1)N1CCC2(CC1)CN(c1cccc(-c3ccccc3)c1)C2 | > 20 µM (inactive)
O=C(c1ccco1)N1CCC[C@@]2(CCN(c3ccccc3)C2)C1 | > 20 µM (inactive)
CS(=O)(=O)Nc1cccc(-c2nc(Nc3ccccc3)c3ccccc3n2)c1 | > 20 µM (inactive)
COc1ccc(-c2nc3cnc(N4CCOCC4)nc3n(CCc3ccccc3)c2=O)cc1 | > 20 µM (inactive)
c1ccc(Nc2cc(-c3ccoc3)ncn2)cc1 | > 20 µM (inactive)
COCCNc1ncnc2ccc(-c3ccccc3C(F)(F)F)cc12 | > 20 µM (inactive)
COc1cccc(-c2nccc(NCc3cccnc3)n2)c1 | > 20 µM (inactive)
